The values that follow come from PubChem BioAssay (NCATS).

Inconclusive results are not listed. A call without a number means that no potency is given here. Calls of active or inactive are those of the source. The call rests on the fitted dose curve; in most records, active means well fitted cell-killing curve with a large enough effect; inconclusive means small, poorly fitted or top-dose-only effect, or effect the other way; inactive means no such curve, though single readings can be large or run the other way.
Potency means the concentration at half of the fitted maximal effect.

A short description of this assay: Quantitative High-Throughput drug screen in 47 multiple myeloma cell lines against the NCATS MIPE library collection: MM1R_ATCC cell viability assay (AID 1918981). Further: nearly all actives have a fitted effect of over 35% in size. Particulars: MM1R multiple myeloma cells, CellTiter-Glo viability, 48 h; series mostly up to 45.8 µM. An excerpt: PI: Beverly A. Mock Ph.D.
Laboratory of Cancer Biology and Genetics,
Center for Cancer Research, National Cancer Institute,
National Institute of Health, Bethesda, Maryland
Drug resistance and disease progression are common in multiple myeloma (MM) patients, underscoring the need for new therapeutic combinations. […] We hypothesized that effective combinations would reduce MYC expression and enhance p16 activity. […] These preclinical data identify potentially useful drug combinations for evaluation in drug-resistant MM and reveal potential mechanisms of combined drug sensitivity.
Described herein is the primary MIPE qHTS used to cherrypick compounds. Validated compounds were then further tested for potential synergistic activiy.
[1] Peat TJ, Gaikwad SM, Dubois W, Gyabaah-Kessie N, Zhang S, Gorjifard S, Phyo Z, Andres M, Hughitt VK, Simpson RM, Miller MA, Girvin AT, Taylor A, Williams D, D'Antonio N, Zhang Y, Rajagopalan A, Flietner E, Wilson K, Zhang X, Shinn P, Klumpp-Thomas C, McKnight C, Itkin Z, Chen L, Kazandijian D, Zhang J, Michalowski AM, Simmons JK, Keats J, Thomas CJ, Mock BA. Drug combinations identified by high-throughput screening promote cell cycle transition and upregulate Smad pathways in myeloma. Cancer Lett. 2023 Aug 1;568:216284. doi: 10.1016/j.canlet.2023.216284. Epub 2023 Jun 24. PMID: 37356470; PMCID: PMC10408729.
SEQUENCE No. (e.g., 1, 2, 3, etc.); […] (e.g., Cells, Incubation, Reagent, etc.); VALUE and DESCRIPTION.
1; Cells; 5 uL; white, solid bottom 1536-well Greiner assay plate.
2; Compounds; 23 nL; Kalypsis pin tool (Wako USA) equipped with a 1536-well pin head to transfer to the assay plates.
3; Incubation; 48 hours; 37C incubation.
4; Reagent;5uL; CellTiter Glo (Promega).
5; Detector; 425V; Luminescence; Viewlux PerkinElmer.
NOTES (numbers refer to Sequence numbers above)
1. The cell-based screening methods employed in this study were like those previously published. Briefly, the corresponding myeloma cell lines were screened in 1,536-well plates with 500 cells, 5-uL per well for inhibition of cell viability (assessed by measuring ATP levels with CellTiterGlo).
2. NCATS MIPE 4.0 library of approved and investigational drugs were added using the Kalypsis pin tool. Wells treated with DMSO only for 100% viability and media only for 0% viability were used as controls.
3. The assay plates were covered and incubated for 48 hours in a 37C, 5% CO2 incubator with controlled humidity.
4. After 48 hours, CellTilter-GloTM luminescent substrate mix (Promega) reagent was added to the assay plate and plates we incubated for 5 min at room temperature.
5. Signal was measured as median relative luminescence units on a ViewLux (PerkinElmer) multiplate reader.
[1] Heske CM, Davis MI, Baumgart JT, Wilson K, Gormally MV, Chen L, Zhang X, Ceribelli M, Duveau DY, Guha R, Ferrer M, Arnaldez FI, Ji J, Tran HL, Zhang Y, Mendoza A, Helman LJ, Thomas CJ. Matrix Screen Identifies Synergistic Combination of PARP Inhibitors and Nicotinamide Phosphoribosyltransferase (NAMPT) Inhibitors in Ewing Sarcoma. Clin Cancer Res. 2017 Dec 1;23(23):7301-7311. doi: 10.1158/1078-0432.CCR-17-1121. Epub 2017 Sep 12. PMID: 28899971; PMCID: PMC6636827.
Regarding `O=C(O)c1cc(=O)[nH]c(=O)[nH]1`, the Potency entry was “inactive”.

As for `CC[C@H](NC(C)C)[C@H](O)c1ccc(O)c2[nH]c(=O)ccc12`, the Potency was 0.59 µM (active).

With `O=NN(CCCl)C(=O)NC1CCCCC1`, the Potency entry was “inactive”.

`C[C@@H](NCCCc1cccc(C(F)(F)F)c1)c1cccc2ccccc12`: the Potency result was “inactive”.

Consider `COC(=O)Nc1nc2ccc(C(=O)c3ccccc3)cc2[nH]1`, for which the Potency was 1.66 µM (active).

Turning to `CCOc1cc(N)c(Cl)cc1C(=O)NCC1CN(Cc2ccc(F)cc2)CCO1` (stereo not given), the Potency result was “inactive”.

Regarding `COC(=O)Nc1nc2ccc(Sc3ccccc3)cc2[nH]1`, the Potency is 4.18 µM (active).

Take `NS(=O)(=O)c1cc2c(cc1Cl)NC(C(Cl)Cl)NS2(=O)=O` (stereo not given): the Potency result was “inactive”.

In the case of `CCCc1cc(C(N)=S)ccn1`, the Potency entry is “inactive”.

In the case of `Cc1ncc([N+](=O)[O-])n1CCO`, the Potency result was “inactive”.

Turning to `CC(C)C[C@H](NC(=O)[C@H](CCc1ccccc1)NC(=O)CN1CCOCC1)C(=O)N[C@@H](Cc1ccccc1)C(=O)N[C@@H](CC(C)C)C(=O)[C@@]1(C)CO1`, the Potency was 0.0037 µM (active).

For the compound `O=S(=O)(c1cccc2cnccc12)N1CCCNCC1`, the Potency result was “inactive”.

On to `O=C(N[C@H](CO)[C@H](O)c1ccc([N+](=O)[O-])cc1)C(Cl)Cl`, for which the Potency entry is “inactive”.

Turning to `COc1cc(NCc2ccc3nc(N)nc(N)c3c2C)cc(OC)c1OC`, the Potency is 7.43 µM (active).

On to `CNNCc1ccc(C(=O)NC(C)C)cc1`, for which the Potency was 11.8 µM (active).

For the compound `COc1ncnc(NS(=O)(=O)c2ccc(N)cc2)c1OC`, the Potency result is “inactive”.

For the compound `CC1CC2C3CCC4=CC(=O)C=C[C@]4(C)[C@@]3(F)[C@@H](O)C[C@]2(C)[C@@]1(O)C(=O)CO` (stereo not given in full), the Potency entry is “inactive”.

With `Nc1ccc(S(=O)(=O)Nc2ccccn2)cc1`, the Potency result was “inactive”.

As for `CC1=NN(c2ccccc2)C(=O)C1`, the Potency result is “inactive”.

Turning to `CCOC(=O)[C@H](CCc1ccccc1)N[C@H]1CCc2ccccc2N(CC(=O)O)C1=O`, the Potency is 20.9 µM (active).

On to `CC(C)OC(=O)OCOP(=O)(CO[C@H](C)Cn1cnc2c(N)ncnc21)OCOC(=O)OC(C)C`, for which the Potency was 11.8 µM (active).

In the case of `CCN[C@H]1C[C@H](C)S(=O)(=O)c2sc(S(N)(=O)=O)cc21`, the Potency result is “inactive”.

For the compound `CC(=O)Oc1ccccc1C(=O)Nc1ncc([N+](=O)[O-])s1`, the Potency is 19.1 µM (active).

Take `COc1ccc2cc3[n+](cc2c1OC)CCc1cc2c(cc1-3)OCO2`: the Potency is 4.69 µM (active).

`CCN(CC)CC#CCOC(=O)C(O)(c1ccccc1)C1CCCCC1` (stereo not given): the Potency result was “inactive”.

With `CNS(=O)(=O)Cc1ccc2[nH]cc(CCN(C)C)c2c1`, the Potency result was “inactive”.

As to `O=C(O)c1cn(C2CC2)c2cc(N3CCNCC3)c(F)cc2c1=O`, the Potency result was “inactive”.

On to `CCN1CCCC1CNC(=O)c1cc(S(N)(=O)=O)ccc1OC` (stereo not given), for which the Potency result is “inactive”.

For the compound `C#CCN[C@@H]1CCc2ccccc21`, the Potency entry was “inactive”.

For `NC(N)=NC(N)=NCCc1ccccc1`, the Potency was 16.6 µM (active).

For `CC(C)NCC(O)c1ccc(NS(C)(=O)=O)cc1` (stereo not given), the Potency entry is “inactive”.

With `CC(C)(C)C(=O)OCOP(=O)(COCCn1cnc2c(N)ncnc21)OCOC(=O)C(C)(C)C`, the Potency was 0.332 µM (active).

For `CCOC(=O)[C@H](CCc1ccccc1)N[C@H]1CS[C@H](c2cccs2)CN(CC(=O)O)C1=O`, the Potency is 18.7 µM (active).

`Cc1oc(=O)oc1CN1CCN(c2cc3c(cc2F)c(=O)c(C(=O)O)c2n3C(C)S2)CC1` (stereo not given): the Potency entry is “inactive”.

Consider `C[C@@H]1C[C@H]2[C@@H]3CCC4=CC(=O)C=C[C@]4(C)[C@@]3(Cl)[C@@H](O)C[C@]2(C)[C@@]1(OC(=O)c1ccco1)C(=O)CCl`, for which the Potency is 16.6 µM (active).

As to `CCC(=O)O[C@]1(C(=O)SCF)[C@H](C)C[C@H]2[C@@H]3C[C@H](F)C4=CC(=O)C=C[C@]4(C)[C@@]3(F)[C@@H](O)C[C@@]21C`, the Potency entry is “inactive”.

Consider `Nc1[nH]c(=O)ncc1F`, for which the Potency result was “inactive”.

Consider `CNC1CCCN(c2c(F)cc3c(=O)c(C(=O)O)cn(C4CC4)c3c2OC)C1` (stereo not given), for which the Potency result was “inactive”.

On to `NC1(c2ccc(-c3nc4ccn5c(=O)[nH]nc5c4cc3-c3ccccc3)cc2)CCC1`, for which the Potency is 5.26 µM (active).

As to `Cc1onc(-c2ccccc2Cl)c1C(=O)N[C@@H]1C(=O)N2[C@@H]1SC(C)(C)[C@@H]2C(=O)O`, the Potency result was “inactive”.
